CFTR F508del cor – F508del CFTR correction, initial screen, CFBE line, single point; CFBE cells, YFP halide quenching; stimulated with forskolin plus potentiator P3; % fluorescence drop versus neutral controls; AID 720511, 2013; 0.36% of 350,000 active; activity (quench increase), % at 7.58 µM;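 active means mean added fluorescence quench of at least 8% versus neutral control, with both replicates also reaching 8%; inconclusive means only one of the mean or replicate conditions met; inactive means mean below 8% and not both replicates reaching 8%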;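 further: cells transiently co-express mutant CFTR-F508del with the halide-sensitive YFP; corrector assay measuring rescue of mutant channel to the surface after 24 h compound exposure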
PAX8 reporter – inhibitors of PAX8-driven TPO luciferase reporter, primary screen, RMG-I cells, single concentration; SteadyGlo, 24 h; inhibition, % at 12.6 µM; 1.2% of 360,000 active;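 active means mean replicate inhibition at least 60% with every replicate also reaching 60%; inconclusive means only one of the two criteria is met; inactive means mean below 60% and not all replicates reaching 60%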;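 further: luciferase light reporting Pax8 driven TPO promoter activity; plate controls were median of neutral control wells for no effect and mitoxantrone controls for full effect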
Env fusion inh – inhibitors of HIV-1 Env-driven cell-cell fusion, primary screen, HeLa-JRFL effector, CEM21 target cells, luciferase; inhibition, % at 12.3 µM; 1.1% of 360,000 active;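 active means mean replicate inhibition score of at least 50 and every replicate individually at or above 50; inconclusive means only one of the two criteria met; inactive means mean below 50 and not all replicates reaching 50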;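 further: 0% = plate neutral controls and 100% = maraviroc near 300 nM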
PGC1a acetyl inh – inhibitors of PGC1a acetylation signal, primary screen, cell-based, U2OS, AlphaScreen, inhibitor mode; 0.17% of 350,000 active; AlphaScreen anti-acetyl-lysine; with virally co-expressed GCN5 acetyltransferase; AID 651687, 2012; inhibition, % at 15.6 µM;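 active means every replicate shows inhibition of at least 40%; inconclusive means mean inhibition at least 40% but some replicate below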;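 further: 0% = neutral control wells and 100% = positive control wells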
GSIS activator – GLuc luminescence reporter in INS-1E cells, primary screen for activators of glucose-dependent secretion of insulin | activation, % at 16.6 µM | AID 743287, 2014 | INS-1E GLuc reporter insulin secretion, 2-3 h | 0.61% of 370,000 active;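 active means lowest replicate activation of at least 40%, so every replicate reaches that level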;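 further: 0% = median of neutral control wells and 100% = median of IBMX positive control wells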
EWS-Fli block – EWS/Fli-driven NR0B1 reporter inhibitors, primary screen, A673 cells, NR0B1 luciferase, luminescence, MLPCN library. viability-normalised. 0.67% of 350,000 active. AID 651661, 2012. inhibition, % at 12.6 µM;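 active means mean inhibition of at least 50% after viability correction, with every replicate also passing that limit; inconclusive means mean reaches 50% but only one of two replicates passes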;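 further: firefly luciferase signal divided by Alamar Blue viability fluorescence both relative to DMSO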
An asterisk follows results filed as active; i = inactive; u = inconclusive; x = not tested or not shown; [ ] = dose if it differs, or a comment. Most compounds without a hit are left out; they make up all but 2.7% or so of the library.

SMILES	CFTR F508del cor	PAX8 reporter	Env fusion inh	PGC1a acetyl inh	GSIS activator	EWS-Fli block
Cc1csc2ncnc(NNC(=O)c3ccc(Cl)cc3)c12	3	20	66*	x	x	-1
CC(=O)c1cccc(S(=O)(=O)Nc2ccc3nc(C)sc3c2)c1	2	-6	50	-2	-38	9
N#Cc1c(N)n(C2CCCCC2)c2nc3ccccc3nc12	x	x	x	-6	43*	x
CC[C@H]1CC=CC[C@H](C)Oc2ccccc2C(=O)N(C)[C@@H](Cc2ccccc2)C(=O)N1 (mixture of isomers)	x	x	x	x	-8	x
C[C@@H]1CN([C@H](C)CO)C(=O)c2cccc(NC(=O)Nc3ccccc3)c2O[C@H]1CN(C)C(=O)Nc1ccc(F)cc1	4	12	x	-6	16	1
COC(=O)c1ccccc1NC(=O)c1nc(S(=O)(=O)Cc2ccccc2)ncc1Cl	2	-11	1	x	21	63*
COc1ccccc1S(=O)(=O)N[C@H]1CC[C@@H](CCNC(=O)C2CC2)O[C@H]1CO	0	-9	-4[16.7 µM]	7	5	1
Clc1ccc(-c2csc3ncnc(NCCN4CCOCC4)c23)cc1	x	2	63*	17	x	x
O=C(C[C@H]1C=C[C@H](NS(=O)(=O)c2ccc(F)cc2)[C@H](CO)O1)NCc1ccccc1F	1	x	x	0	8	5
Cc1cccc(COC[C@H](Cc2ccccc2)N2CCN(C(=O)c3cc(Cl)cc(Cl)c3)CCC2=O)c1	0	16	92*	x	-2	20
COc1cc(CN2C[C@@H]3N[C@H](C2)C3c2ccc(-c3ccncc3)cc2)cc(OC)c1 (stereo not given in full)	-3	1	x	-9	6	6
C[C@@H]1CCCCO[C@@H](CN(C)CC2CCCCC2)[C@H](C)CN([C@H](C)CO)C(=O)c2cc(NC(=O)c3ccccc3)ccc2O1	2	14	67*[16.7 µM]	-2	-5	12
C[C@@H]1CN([C@@H](C)CO)C(=O)c2c(c3ccccc3n2C)-c2ccccc2CO[C@@H]1CN(C)S(=O)(=O)c1ccc(C#N)cc1	3	x	x	-1	7	2
COCCNc1nc(N)c([N+](=O)[O-])c(NCC2CCCO2)n1 (stereo not given)	x	6	-68	x	54*	x
CN(C)c1nc(=NCc2cccs2)ss1	-7	-20	-29	x	72*	-8
Cc1ccc(C(=O)c2cc([N+](=O)[O-])ccc2N2CCCCC2)cc1	x	88*	-35	x	17	x
CSC1=C(C#N)C(c2ccccc2Cl)C2=C(N1)c1ccccc1C2=O (stereo not given)	x	x	37	4	x	x
c1ccc(-c2ccc(-c3nc(-c4ccccn4)no3)cc2)cc1	2	x	x	-3	9	87*
C/C=C/c1ccc([C@@H]2[C@H](CO)N(CC3CC3)C23CN(C(=O)COC)C3)cc1	-3	-13	-6[16.7 µM]	2	-3	-1
CO[C@@H]1CN(C)C(=O)c2ccc(NC(=O)C3CC3)cc2OC[C@H](C)N(C(=O)C2CCOCC2)C[C@@H]1C	0	11	x	x	-7	-1
COc1ccc(/C=C2\C(=O)ON=C2c2ccccc2)cc1	2	-59	-9	-2	1	22
CC1=CN2C(=N)/C(=C/c3cn(CCCOc4ccccc4C)c4ccccc34)C(=O)N=C2S1	x	-16	1	x	47*	x
COc1ccc(/C=N/NC(=O)c2c(C)nc3ccc(Cl)cn23)cc1OC	2	15	7	1	14	11
O=C(CCl)N(CCc1ccccc1)CCc1ccccc1	1	-21	11	x	-12	59*
CC(C)NC(=O)N[C@H]1CC[C@H](CCN)O[C@H]1CO	-3	-5	21[16.7 µM]	-2	-1	-6
SMILES	CFTR F508del cor	PAX8 reporter	Env fusion inh	PGC1a acetyl inh	GSIS activator	EWS-Fli block
C[C@@H]1CCCCO[C@H](CN(C)S(=O)(=O)c2ccc(Cl)cc2)[C@@H](C)CN([C@@H](C)CO)C(=O)c2cc(NS(=O)(=O)c3ccc(Cl)cc3)ccc2O1	6	68*	x	-1	2	-24
CCCCn1nc(C(=O)Nc2cc(C(F)(F)F)ccc2N2CCOCC2)ccc1=O	4	93*	27	0	-27	14
CC1(Cc2ccccc2C#N)C(=O)Nc2ccc(-c3ccccc3)cc21 (stereo not given)	-2	10	x	4	-16	5
CN1C(=O)c2cc(NC(=O)C3CC3)ccc2OC[C@H]2O[C@@H](CC(=O)NCc3ccccc3F)CC[C@@H]21	1	-16	x	6	-1	-1
O=C(/C=C/c1ccccc1Cl)c1ccccc(=O)c1O	x	x	x	x	-13	x
Cc1cccc2cc(C#N)c(NCCNC(=O)NC3CCCCC3)nc12	x	-12	9	-7	27	x
COc1ccc(N2C(=O)CC(Sc3nnnn3-c3ccc(F)cc3)C2=O)cc1 (stereo not given)	-1	95*	11	-22	-8	13
CN1C[C@H]2[C@@H](c3ccccc31)[C@H](CO)N2C(=O)Nc1ccccc1	-1	-10	x	6	6	4
COc1ccc(-c2ccc3c(c2)[C@@H]2[C@@H](CCN2S(=O)(=O)c2ccc(OC)cc2)[C@H](CO)N3)cc1	4	17	x	-7	5	-4
COc1ccccc1-c1cn(CC[C@@H]2CC[C@H](NC(=O)c3cnccn3)[C@H](CO)O2)nn1	-3	x	x	1	5	x
Cc1cc2c(cc1C)C(c1ccccc1OC(C)C)CC(=O)N2 (stereo not given)	12*	-48	-12	x	-50	33
COc1ccccc1C(=O)NC(=S)Nc1ccc2[nH]c(=O)[nH]c2c1	-1	-47	-1	-5	45*	-23
COc1ccc([C@@H]2[C@@H]3C(=O)N(C(C)(C)C)C(=O)[C@@H]3[C@]3(C)C(=O)N(c4ccc(C(F)(F)F)cc4)C(=O)N23)cc1	3	2	66*	-13	-15	-9
Cc1cccc(COCC(Cc2ccccc2)N2CCN(C(=O)c3cccc(Cl)c3)CCC2=O)c1 (stereo not given)	-1	33	66*	x	-40	6
O=C(CCS(=O)(=O)c1ccc(F)cc1)Nc1nc(-c2ccccn2)cs1	3	84*	5	x	x	18
O=C(OCc1ccc(Br)cc1)c1cc([N+](=O)[O-])ccc1N1CCOCC1	8.4*	21	-75	-19	x	62*
CC(=O)Nc1ccc2c(c1)CC(=O)N(C)C[C@H](C)[C@H](CN(C)C(=O)NC(C)C)O2	x	x	x	x	18	x

Screens as filed in PubChem.
